Experimental data as given in PubChem BioAssay AID623980 (National Center for Advancing Translational Sciences (NCATS), 2012).
The other results are listed elsewhere or left out. Calls of active or inactive are those of the source. Calls follow the shape of the dose curve; as a rule, active = well fitted curve in the direction sought with a large enough effect; inactive = no such curve, though single readings can be large or run the other way.

Test: qHTS for Inhibitors of mutant isocitrate dehydrogenase 1 (IDH1): Cherrypicks Autofluorescence Interference;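 also: 0% = wells with normal resorufin and full inhibition = wells lacking resorufin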
Details: Resorufin detection reagent fluorescence interference, cell-free; series mostly up to 51.2 µM; inhibition of signal: at the top concentration
From the text: Readout Interference Assay for Inhibitors of IDH1 R132H and WT IDH1 Malignant glioblastomas (WHO grade IV), including primary and secondary glioblastomas, are among the most lethal with a median survival of one year, and unfortunately they are also the most prevalent type of brain tumors. By and large the standard of care of gliomas remains the use of the oral alkylating agent temozolomide and radiotherapy following surgical tumor resection. There is an urgent unmet medical need for novel therapeutics for gliomas. IDH mutations occur in up to 70% of grade II-IV secondary glioblastomas, and IDH1 R132H is the most prevalent mutation. […] Wild-type (WT) IDH1 catalyzes the conversion of isocitrate to a-ketoglutarate with the concomitant reduction of NADP+ to NADPH. In contrast, IDH1 R132H catalyzes the conversion of -ketoglutarate to 2-hydroxyglutarate (2-HG) with the concomitant oxidation of NADPH to NADP+ [5]. Recently, a second significant advancement for the field was the finding that IDH is an oncogene, and that its metabolic product 2-HG may contribute to the pathogenesis of IDH-mutated cancers. […] Although this link to cancer is tantalizing, the direct evidence of how 2-HG drives pathogenesis of gliomas and AML remains a subject of further research. The goal of this detection interference assay is to identify whether the potential small-molecule inhibitors of IDH1 R132H or WT IDH1 confound the fluorescence readout by interfering with the detection reagent. Inhibition of the detection reagent would lead to a decrease in observed fluorescence of the product resorufin relative to the DMSO control. Compounds were screened as concentration-titration series that ranged from 76 uM to 0.15 uM. NIH Molecular Libraries Probe Production Network [MLPCN] NIH Chemical Genomics Center [NCGC] MLSCN Grant: R03 DA032129 PI Name: Dr. Lenny Dang
Detection reagent buffer was dispensed into black, solid 1536-well plates at 9 microL/well in 20 mM Tris buffer, pH 7.5, containing final concentrations of 10 mM MgCl2, 20 mM NaCl, 0.05% BSA, 2 mM beta-ME, 0.008 mM NADPH, 1 mM alpha-ketoglutarate, and 0.008 mM resorufin. Then, 23 nL of compounds or DMSO were delivered to each well using a pin tool. The fluorescence intensity was monitored on an Envision plate reader at 590 nm (Ex 540, Em 590, bodipy mirror, 10 flashes). The %Activity was determined from the corrected fluorescence values. Resorufin at 0x was included to normalize %Activity of identified inhibitors; 0x resorufin values corresponded to 100%Activity (full inhibition), while 1x resorufin values were used to normalize 0%Activity (no inhibition). Concentration-response curves were fitted to the signals arising from the resulting fluorescence. The concentration-response curves were then classified based on curve quality (r2), response magnitude and degree of measured activity, and compounds were subsequently categorized based on their curve class. […] Keywords: Isocitrate dehydrogenase, IDH1, IDH1 R132H, 2-HG, 2-hydroxyglutarate, AML, glioma, MLSMR, MLPCN, NIH Roadmap, qHTS, NCGC

Inhibition of signal, inactive:
COc1ccc(Cl)cc1-n1c(=S)sc2c(=O)n(-c3ccc(F)cc3)c(SCC(=O)O)nc21 -36.4%
CCCc1[nH]nc2c1C(c1ccc(OC)c(Cn3nc(C)c(Br)c3C)c1)C(C#N)=C(N)O2 (centres undefined) -4.01%
CC(C)Nc1nc(N(c2ccccc2)c2ccccc2)nc(-n2ccnc2)n1 3.09%
COc1ccc(C(C(=O)NC2CCCCC2)N(C(=O)c2snc(C(N)=O)c2N)c2ccccc2OC)cc1 (centres undefined) -1.26%
COc1cc(/C=C2/C(=O)ON=C2C)ccc1OCc1ccccc1F 4.14%
CCOC(=O)c1ccc(N2C(=O)c3n[nH]c(-c4ccco4)c3C2c2ccc(O)cc2)cc1 (centres undefined) -3.39%
Cc1cccc(N(C(=O)Cc2cccs2)C(C(=O)NC2CCCC2)c2ccsc2)c1 (centres undefined) -1.86%
COC(=O)c1ccc(-c2c(-c3ccccc3)ncc3cc(OC)c(OC)cc23)cc1 5.32%
Cc1nc(-c2ccc(Cl)cc2)sc1C(=O)CBr 2.34%
CCCNc1ncnc2c1c(-c1ccccc1)cn2-c1ccc(OCC)cc1 -0.98%
CCCCC(=O)NC(c1ccc(OC)c(OC)c1)c1ccc2cccnc2c1O (centres undefined) 7.47%
C(=N/Nc1cc(N2CCOCC2)nc(N2CCOCC2)n1)/c1ccccc1 -4.67%
COC(=O)c1cccc(N(C(=O)c2ccco2)C(C(=O)NC2CCCC2)c2ccco2)c1 (centres undefined) 1.47%
COc1ccc(/C=N/Nc2cc(N3CCOCC3)nc(C)n2)c(OC)c1 -13.2%
O=C(NC(Nc1nc2ccc([N+](=O)[O-])cc2s1)(C(F)(F)F)C(F)(F)F)c1ccccc1 7.74%
N#CC1=C(N)C(C#N)(C#N)[C@H](c2ccsc2)[C@H]2COCC=C12 7.1%
Cc1ccc2nc(N3C(=O)C(O)=C(C(=O)c4ccco4)C3c3cccc(O)c3)sc2c1 (centres undefined) 6.24%
CCCc1nc2c(c(=O)c3ccccc3n2C)c(=O)n1C1CCCCCC1 -4.87%
O=C1c2cccc3cccc(c23)C(=O)N1CCCCCc1n[nH]c(=S)o1 8.06%
COc1cc2c(-c3ccc4c(c3)OCO4)c(-c3ccsc3)oc(=O)c2cc1OC 2.12%
COc1ccc(/C=C2/SC(=O)N(CCCCCC(=O)Nc3ccccc3C(=O)O)C2=S)cc1 -2%
CCOC(=O)c1oc2c(CN3CCN(CCO)CC3)c(O)c(CC)cc2c(=O)c1-c1nc2ccccc2s1 -3.6%
Cn1c(COc2ccc(Cl)cc2)nc2ccccc2c1=O -3.55%
COc1ccc(C(CCN(Cc2ccc(OC)c(OC)c2)C(=O)CCl)c2ccccc2)cc1 (centres undefined) 3.98%
Cc1ccc(Nc2nc(CSc3nnc(-c4ccncc4)n3-c3ccccc3C)cs2)cc1 10.4%
Cc1ccc(-c2nn(-c3ccccc3)cc2/C=C2\SC(=S)N(CCCCCC(=O)O)C2=O)o1 0.67%
Cc1nc(C)c(C(=O)N(c2ccc(C)c(C)c2)C(C(=O)NCc2ccco2)c2ccccc2)s1 (centres undefined) 2.62%
CCSc1nc2sc3c(c2c(=O)n1-c1ccc(C)cc1)CCN(C)C3 -9.92%
CCCCOc1ccc(CN2C(=O)C(=O)c3cc(Br)cc(C)c32)cc1OC -4.85%
COc1cc(/C=C2/SC(=S)N(Cc3ccccc3)C2=O)cc(OC)c1O 2.53%
CC(C)(C)c1ccc(S(=O)(=O)Nc2ccc(O)c(Sc3nc4ccccc4s3)c2)cc1 -6.05%
CC(C)N(C(=O)CSc1nc(COc2ccccc2)nc2ccccc12)C(C)C -7.76%
CCC(C)(C)NC(=O)C(c1cccn1C)N(Cc1ccc(C)cc1)C(=O)Cn1nnc2ccccc21 (centres undefined) -2.24%
CCCOc1ccc(C2c3c(-c4ccccc4O)n[nH]c3C(=O)N2Cc2cccnc2)cc1 (centres undefined) -5.36%
